# An excerpt weighted towards active compounds, which were near 17% of everything screened.
# DT40 TDP1 no CPT – qHTS for Inhibitors of human tyrosyl-DNA phosphodiesterase 1 (TDP1): qHTS in cells in absence of CPT; AID 686978, 2013; actives 15% (n = 420,000); DT40 Tdp1-/- hTDP1 cells, no CPT, ATP luminescence, 48 h; Potency, µM (series often up to 46.2 µM), inactives show at the top dose activity change, negative = growth inhibition, hits mostly inhibitors; note: % is set by controls: 0 for no effect and ±100 for the full control effect; nearly all actives have a fitted effect of over 55% in size
#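 Seeded 400 DT40-hTDP1 cells/well (vehicle DMSO, no 20 nM CPT); pinned compounds; ≥48 hr at 37 °C; CellTiter-Glo luminescence as viability measure.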
# DT40 TDP1 CPT – qHTS for Inhibitors of human tyrosyl-DNA phosphodiesterase 1 (TDP1): qHTS in cells in presence of CPT. chicken DT40 Tdp1-/-;hTDP1 cells + 20 nM CPT, ATP luminescence, 48 h. Potency, µM (doses to about 46.2 µM), inactives show at the top dose activity change, negative = growth inhibition, most hits filed as inhibitors. actives 12% (n = 420,000). AID 686979, 2013; note: % is set by controls: 0 for no effect and ±100 for the full control effect; nearly all actives have a fitted effect of over 55% in size
#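 Chicken DT40 Tdp1-/- cells complemented with human TDP1, 400 cells/well, exposed to compounds plus 20 nM camptothecin for at least 48 h at 37 C; viability read as ATP content by CellTiter-Glo luminescence.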
# ATXN viability – Viability Counterscreen for Primary qHTS for Inhibitors of ATXN expression; Potency, µM (highest dose often 56.7 µM), hits mostly cytotoxic; S2 cells (HEK-293 line with an ATXN2-luciferase reporter) viability, CellTiter-Fluor protease fluorescence, 24 h; actives 0.49% (n = 400,000); note: nearly all actives have a fitted effect of over 40% in size
# HepG2 viability – qHTS for Inhibitors of TGF-b: Cytotox Counterscreen; AID 588856, 2011; actives 0.76% (n = 410,000); Potency, µM (series often up to 46.1 µM), for the others: at the top dose activity change, negative = cytotoxicity, most hits filed as cytotoxic; HepG2 CAGA-GFP viability, ATP luminescence, 18 h
#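 CellTiter-Glo luminescence gave cytotoxicity after 18 hours at 37 degrees C. The cells were HepG2 CAGA-GFP in 1% FBS DMEM, stimulated with 500 pg/mL TGF-beta after compound addition. %Activity was normalised to no-cell wells (complete cell-killing) and DMSO (no toxicity), and curves were fitted and classified.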
# ATXN2 expr inh – Primary qHTS for Inhibitors of ATXN expression | actives 0.72% (n = 360,000) | HEK-293 ATXN2-luciferase reporter, luminescence, 24 h | Potency, µM (doses to about 57 µM), for the others: at the top dose activity change, negative = inhibition, actives largely listed as inhibitors; note: % is set by controls: 0 for no effect and ±100 for the full control effect; nearly all actives have a fitted effect of over 55% in size
#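 qHTS (up to 57 uM final) was run with 24 h compound exposure of reporter cells at 37 °C. Each well was multiplexed: SteadyGlo luminescence measured ATXN2-luciferase expression after a fluorogenic Gly-Phe-AFC viability readout (25 uM final).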
# TGFb SMAD3 inh – qHTS for Inhibitors of TGF-b; HepG2 CAGA-GFP TGF-b/SMAD3 reporter, GFP fluorescence, 18 h; TGF-beta stimulated, 500 pg/mL final; Potency, µM (titrated, usually from 46.1 µM), for inactives: at the highest dose activity, negative = inhibition, hits mostly inhibitors; actives 1.2% (n = 410,000); note: % is set by controls: 0 for no effect and ±100 for the full control effect; nearly all actives have a fitted effect of over 65% in size
#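 Using HEPG2 CAGA-GFP reporter cells at 1000 cells/well, we pinned test compounds, stimulated with recombinant TGF-beta (500 pg/mL final) and measured total well GFP after 18 h.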
# * marks the source's active call; other numbers are inactive results; i = inactive; ? = inconclusive; . = no result shown. Calls come from the whole dose curve; as a rule, active = well fitted curve in the direction sought with a large enough effect; inconclusive = small, poorly fitted or top-dose-only effect, or another doubt; inactive = no such curve, though single readings can be large; an effect the other way counts as inactive or inconclusive. Potency is the fitted concentration of half-maximal effect.
SMILES,DT40 TDP1 no CPT,DT40 TDP1 CPT,ATXN viability,HepG2 viability,ATXN2 expr inh,TGFb SMAD3 inh
Cc1ccccc1OCCCCn1c(CCNC(=O)C(C)(C)C)nc2ccccc21,8.2µM*,13µM*,?,-86%,?,16µM*
COc1ccc(CCNC(=O)c2cc(=O)[nH]c3ccc(S(=O)(=O)N4CCCCC4C)cc23)cc1OC (stereo unspecified),-28%,-10%,.,-2%,.,0%
NC(CO)c1csc(NC(=O)Nc2cccc(Cl)c2)n1 (stereo unspecified),-14%,-7%,i,1%,11%,-4%
CCCNS(=O)(=O)/C=C/c1ccccc1,2%,9%,i,-21%,-21%,?
O=C(c1ccc2c(c1)N(Cc1ccccc1)C(=O)c1ccccc1S2(=O)=O)N1CCN(Cc2ccccc2)CC1,7.3µM*,10µM*,.,-23%,.,.
N#Cc1ccc(COC(=O)c2ccc(N3CCCC3)c([N+](=O)[O-])c2)cc1,?,1%,i,-21%,-30%,?
Cc1ccc(-c2nc3cc(C)c(Br)c(C)n3c2Cc2ccsc2)cc1,7.3µM*,5.2µM*,i,.,76%,.
O=C(C1=C[C@@H](C2CCCCC2)C[C@@H](OCc2ccc(CO)cc2)O1)N1CCN(Cc2ccccc2)CC1,16µM*,21µM*,.,-13%,?,?
CS(=O)(=O)N(CC(=O)NCCSc1ccccn1)c1ccc(F)cc1,-9%,3%,i,4%,-7%,4%
O=C(N/N=C/c1ccc2c(c1)OCO2)C1COc2ccccc2O1 (stereo unspecified),23µM*,?,i,-14%,12%,-2%
COc1ccc(CCNC(=O)Nc2cc(F)c(F)cc2Cl)cc1OC,8.2µM*,23µM*,?,-1%,?,-25%
Cc1cc(N(C)Cc2ccccc2)nc(-c2ccccc2)n1,26µM*,?,i,-2%,-12%,0%
CCCc1nc2oc3c(NCCOCCO)ncnc3c2c2c1COC(C)(C)C2,?,-16%,i,6%,-3%,2%
CSc1ccccc1C(=O)NCC(c1ccco1)N1CCCCC1 (stereo unspecified),-19%,-3%,?,-8%,-27%,-1%
CC(C)C(=O)N1CCN(c2ccc(NC(=O)c3cccs3)cc2)CC1,?,?,i,2%,13%,-1%
CCCN(Cc1cc2cccc(C)c2[nH]c1=O)C(=O)c1cccc(Cl)c1,?,?,i,-21%,-2%,-14%
CC1CCCN(C(=O)c2ccc(-c3ccccc3Cl)o2)C1 (stereo unspecified),?,12µM*,i,-15%,80%,-21%
CC1(C)C(CSc2nc3ccccc3[nH]2)C1(Cl)Cl (stereo unspecified),?,23µM*,i,-17%,1%,?
NC(=O)c1sc2nnc(-c3ccccc3)c(-c3ccccc3)c2c1N,15µM*,?,.,-2%,-14%,-21%
COc1ccc(CCNC(=O)Cc2cc(OCc3ccccc3)c(OC)cc2[N+](=O)[O-])cc1OC,?,?,i,-7%,-7%,5%
CCNC(=S)NC1CC2CCC(C1)N2Cc1ccccc1 (stereo unspecified),-15%,-22%,i,-17%,5%,7%
Cc1ncc2c(n1)NC(=O)NC2,8%,9%,i,6%,-3%,-6%
Cn1nc(CC(=O)Nc2cccc3ncccc23)c2ccccc2c1=O,21µM*,13µM*,i,-2%,-2%,3%
Cc1cccc(C)c1OCC(=O)N(Cc1ccco1)Cc1ccco1,23µM*,?,.,-31%,.,0%
CC1CCCN(C(=O)COC(=O)c2ccc3[nH]c4c(c3c2)CCCC4)C1 (stereo unspecified),23µM*,?,i,-19%,80%,-18%
SMILES,DT40 TDP1 no CPT,DT40 TDP1 CPT,ATXN viability,HepG2 viability,ATXN2 expr inh,TGFb SMAD3 inh
COc1cccc(COc2ccccc2C2Nc3ccc(Br)cc3C(=O)N2NC(=O)c2ccncc2)c1 (stereo unspecified),?,?,i,-39%,14%,?
COc1cc(C)c(C(=O)Oc2cc(C)c(C(=O)O)c(O)c2C)c(O)c1C,?,?,i,-62%,4%,?
CCOc1ccccc1NC(=O)CC(O)(C(F)(F)F)C(F)(F)F,-6%,-20%,i,-25%,3%,-1%
CCCN1CCN(C(=O)C2CCN(S(=O)(=O)c3c(C)noc3/C=C/c3ccc(C)cc3)CC2)CC1,21µM*,21µM*,?,-61%,?,?
O=C(CSc1c2c(nc3ccc(Cl)cc13)CCCC2)NCc1ccccc1Cl,23µM*,15µM*,.,-35%,.,-12%
CCN1C(=O)[C@H]2[C@@H](c3ccc(-c4ccc(Cl)c(Cl)c4)c(OC)c3)N[C@@](C)(C(=O)OC)[C@H]2C1=O,6.5µM*,4.6µM*,i,8%,-19%,3%
Nc1ccccc1Oc1ccc2ccccc2c1,?,-29%,i,-35%,.,16µM*
O=C(O)c1cccc(NC(=O)c2cccc(NC(=O)C3CCCO3)c2)c1 (stereo unspecified),-9%,1%,i,0%,8.9µM*,-18%
COC(=O)c1cccc(N2CCCC2=O)c1,5%,-8%,i,0%,.,-11%
COc1ccccc1NC(=O)Nc1nc(CC(=O)NCc2ccc(F)cc2)cs1,16µM*,9.2µM*,?,-20%,-27%,-2%

# High-throughput results: PubChem, National Center for Advancing Translational Sciences (NCATS)
